The results in this text go back to ChEMBL document CHEMBL3988442, “University of Dundee, Small-Polar-MMV Screening Library” (2021).

What all share (parameters): scale not given: direction of the effect not stated beside the values
Assay [1] addresses Protein translocase subunit SecA (Escherichia coli (strain K12)) (UniProt P10408). As to the kind of experiment: Assay to Identify E. coli SecA ATPase Inhibitors. It counts as functional. To be noted: 30 µM.
In assay [2] the target is T1, Ubiquitin-activating enzyme e1, putative (Leishmania donovani (strain BPK282A1)) (UniProt E9BSI1).
T1 sequence (whole entry): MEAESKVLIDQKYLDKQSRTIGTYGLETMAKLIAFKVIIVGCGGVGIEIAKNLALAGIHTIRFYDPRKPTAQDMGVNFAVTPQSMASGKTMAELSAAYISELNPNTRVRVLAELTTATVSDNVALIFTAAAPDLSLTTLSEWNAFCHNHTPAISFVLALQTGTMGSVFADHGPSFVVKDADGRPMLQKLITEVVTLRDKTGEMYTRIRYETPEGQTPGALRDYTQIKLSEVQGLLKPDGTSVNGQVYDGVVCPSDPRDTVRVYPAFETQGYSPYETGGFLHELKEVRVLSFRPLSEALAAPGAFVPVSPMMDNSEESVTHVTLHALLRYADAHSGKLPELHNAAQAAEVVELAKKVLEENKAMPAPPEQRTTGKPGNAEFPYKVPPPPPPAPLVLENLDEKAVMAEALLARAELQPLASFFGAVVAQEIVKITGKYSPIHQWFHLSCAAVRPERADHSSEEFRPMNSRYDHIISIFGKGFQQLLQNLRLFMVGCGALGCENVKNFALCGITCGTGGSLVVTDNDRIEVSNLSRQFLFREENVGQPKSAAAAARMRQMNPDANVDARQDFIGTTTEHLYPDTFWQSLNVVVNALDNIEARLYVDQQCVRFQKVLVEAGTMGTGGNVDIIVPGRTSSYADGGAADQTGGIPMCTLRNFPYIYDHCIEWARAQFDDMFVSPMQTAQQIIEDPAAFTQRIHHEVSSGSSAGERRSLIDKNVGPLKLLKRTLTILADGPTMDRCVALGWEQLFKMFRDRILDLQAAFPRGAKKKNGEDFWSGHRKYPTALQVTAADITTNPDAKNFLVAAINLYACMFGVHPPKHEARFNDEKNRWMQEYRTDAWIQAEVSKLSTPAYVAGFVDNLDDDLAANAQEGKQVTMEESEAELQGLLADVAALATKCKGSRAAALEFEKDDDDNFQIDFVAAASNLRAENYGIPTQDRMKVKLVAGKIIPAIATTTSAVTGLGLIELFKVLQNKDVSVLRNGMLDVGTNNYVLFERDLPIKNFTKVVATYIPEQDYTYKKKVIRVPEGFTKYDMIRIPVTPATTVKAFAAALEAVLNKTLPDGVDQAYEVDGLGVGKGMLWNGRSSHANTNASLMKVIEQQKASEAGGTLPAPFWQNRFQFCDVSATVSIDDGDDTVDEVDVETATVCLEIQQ
As to the kind of experiment: Leishmania donovani Ubiquitin Activating Enzyme (LdE1). It is filed as functional. The following applies: 30 µM.

Assay [3] addresses AMP-activated protein kinase, AMPK (Homo sapiens) (UniProt P54646+O43741+P54619+Q9UGJ0+Q9Y478+Q13131+Q9UGI9). The assay can be described thus: AMP-dependent Kinase enzyme assay. An in vitro enzyme assay that detects ADP turnover that is directly proportional to AMPK activity. This uses naive AMPK that is activated during the assay with MK-8722. It is filed as functional. The following applies: 30 µM.

Assay [4] addresses Sialic acid-binding Ig-like lectin 9 (Homo sapiens) (UniProt Q9Y336). The assay can be described thus: Hs-Siglec9 ALPHAscreen SOP 20170721. The following applies: 10 µM.
For the next assay, the system named is Trypanosoma cruzi. The assay can be described thus: Trypanosoma cruzi phosphomannomutase and mannose-1-phosphate guanylyltransferase assay. It counts as functional. To be noted: 10 µM.
For assay [5], the target named is T2, Arginase-2, mitochondrial (Homo sapiens) (UniProt P78540).
T2 sequence (whole entry): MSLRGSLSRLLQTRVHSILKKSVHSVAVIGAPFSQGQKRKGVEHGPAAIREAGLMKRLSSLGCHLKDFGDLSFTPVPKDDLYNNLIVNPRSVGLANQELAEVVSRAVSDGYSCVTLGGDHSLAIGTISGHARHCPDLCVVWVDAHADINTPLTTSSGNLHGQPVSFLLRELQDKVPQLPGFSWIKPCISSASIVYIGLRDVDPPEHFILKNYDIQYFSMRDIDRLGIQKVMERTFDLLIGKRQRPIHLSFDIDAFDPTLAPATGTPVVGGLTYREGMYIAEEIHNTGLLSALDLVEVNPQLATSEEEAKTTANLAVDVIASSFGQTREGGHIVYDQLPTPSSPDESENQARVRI
The assay can be described thus: in vitro enzyme assay to detect the production of urea directly proportional to the activity of Arginase II. Also: in the data most compounds retested in dose-response had high values. To be noted: 33.3 µM. It is filed as functional.

In assay [6] the target is T3, Proteasome subunit beta (Trypanosoma cruzi) (UniProt O96673).
T3 sequence (whole entry): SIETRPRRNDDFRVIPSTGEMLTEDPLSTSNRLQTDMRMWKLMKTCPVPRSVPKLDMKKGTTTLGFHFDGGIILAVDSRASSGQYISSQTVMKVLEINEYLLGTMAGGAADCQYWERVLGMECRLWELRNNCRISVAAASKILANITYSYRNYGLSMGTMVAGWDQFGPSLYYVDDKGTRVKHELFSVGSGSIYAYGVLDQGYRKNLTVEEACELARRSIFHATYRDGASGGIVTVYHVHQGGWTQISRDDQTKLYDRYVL
The assay can be described thus: Trypanosoma cruzi proteasome chymotrypsin-like activity (TcProtChymo) assay. Also: in the data most compounds retested in dose-response had high values. To be noted: 9.37 µM. It counts as functional.

For a further assay, the species on record is Homo sapiens. As to the kind of experiment: To identify inhibition of the IFN signalling (Jak-Stat) pathway via expression of an eGFP reporter gene under the control of an IFN-stimulated response element (ISRE) containing MxA promoter. It is filed as functional. To be noted: 30 µM. For orientation: In a reporter assay the amount or activity of a reporter protein is the signal.

The target of assay [7] is T4, Tyrosyl-tRNA synthetase, putative (Trypanosoma cruzi (strain CL Brener)) (UniProt Q4DSP6).
T4 sequence (whole entry): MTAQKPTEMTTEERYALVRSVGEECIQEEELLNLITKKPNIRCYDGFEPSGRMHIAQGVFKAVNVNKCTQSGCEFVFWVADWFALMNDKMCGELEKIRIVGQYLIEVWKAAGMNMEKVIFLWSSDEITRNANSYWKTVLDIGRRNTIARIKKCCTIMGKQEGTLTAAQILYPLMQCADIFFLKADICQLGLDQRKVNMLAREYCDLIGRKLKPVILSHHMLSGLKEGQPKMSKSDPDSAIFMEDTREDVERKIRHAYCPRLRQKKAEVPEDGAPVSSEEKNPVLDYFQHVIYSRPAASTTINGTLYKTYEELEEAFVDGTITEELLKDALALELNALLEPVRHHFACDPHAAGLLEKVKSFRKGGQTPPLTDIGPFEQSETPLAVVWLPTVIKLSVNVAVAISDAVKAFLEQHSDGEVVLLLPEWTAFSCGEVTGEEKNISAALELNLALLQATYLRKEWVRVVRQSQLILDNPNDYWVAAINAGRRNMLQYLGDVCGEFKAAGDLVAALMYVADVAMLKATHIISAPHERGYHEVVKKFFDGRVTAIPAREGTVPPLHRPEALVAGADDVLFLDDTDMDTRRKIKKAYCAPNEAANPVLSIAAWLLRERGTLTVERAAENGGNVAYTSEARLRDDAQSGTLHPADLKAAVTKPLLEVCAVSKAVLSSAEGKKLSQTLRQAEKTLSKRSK
As to the kind of experiment: Trypanosoma cruzi tyrosyl tRNA synthetase (TcYRS) _High Tyrosine SOP. Also: in the data most compounds retested in dose-response had high values. It counts as functional. To be noted: 30 µM.

The target of assay [8] is T4, Tyrosyl-tRNA synthetase, putative (Trypanosoma cruzi (strain CL Brener)). As to the kind of experiment: Trypanosoma cruzi tyrosyl tRNA synthetase (TcYRS) SOP. It is filed as functional. The following applies: 30 µM.
The target of assay [9] is Chromo domain-containing protein 1 (Saccharomyces cerevisiae (strain ATCC 204508 / S288c) (Baker's yeast)) (UniProt P32657). As to the kind of experiment: ScCHD-1 Enzyme Inhibition Assay. Also: in the data most compounds retested in dose-response had high values. It is filed as functional. To be noted: 30 µM.

For some of these results: Measured potencies and affinities stand elsewhere.

Protein translocase subunit SecA (Escherichia coli (strain K12)), sequence (P10408 whole entry): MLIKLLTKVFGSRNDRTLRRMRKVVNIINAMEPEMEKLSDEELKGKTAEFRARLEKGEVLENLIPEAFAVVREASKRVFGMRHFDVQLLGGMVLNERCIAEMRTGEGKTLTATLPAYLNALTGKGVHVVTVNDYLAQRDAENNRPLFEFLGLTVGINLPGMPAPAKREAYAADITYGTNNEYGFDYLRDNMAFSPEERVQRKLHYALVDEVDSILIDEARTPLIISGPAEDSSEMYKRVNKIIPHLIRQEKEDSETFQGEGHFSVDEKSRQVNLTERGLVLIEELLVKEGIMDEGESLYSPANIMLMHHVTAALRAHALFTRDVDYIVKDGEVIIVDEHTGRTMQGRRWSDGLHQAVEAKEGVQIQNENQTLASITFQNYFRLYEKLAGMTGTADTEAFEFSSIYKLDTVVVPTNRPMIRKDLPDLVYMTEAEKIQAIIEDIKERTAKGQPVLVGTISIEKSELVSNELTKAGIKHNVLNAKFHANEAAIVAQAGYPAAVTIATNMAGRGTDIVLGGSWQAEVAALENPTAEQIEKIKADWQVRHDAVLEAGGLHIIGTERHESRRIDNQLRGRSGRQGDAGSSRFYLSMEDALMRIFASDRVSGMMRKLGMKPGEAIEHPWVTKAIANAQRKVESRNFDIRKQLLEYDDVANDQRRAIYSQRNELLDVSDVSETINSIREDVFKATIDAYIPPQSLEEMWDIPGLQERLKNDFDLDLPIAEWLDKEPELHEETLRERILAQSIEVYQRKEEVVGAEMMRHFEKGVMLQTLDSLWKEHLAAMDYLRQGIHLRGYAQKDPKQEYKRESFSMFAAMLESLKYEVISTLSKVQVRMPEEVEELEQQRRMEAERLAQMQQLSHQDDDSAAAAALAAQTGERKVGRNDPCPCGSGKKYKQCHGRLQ
Chromo domain-containing protein 1 (Saccharomyces cerevisiae (strain ATCC 204508 / S288c) (Baker's yeast)), sequence (P32657 whole entry, the tested form may be a part): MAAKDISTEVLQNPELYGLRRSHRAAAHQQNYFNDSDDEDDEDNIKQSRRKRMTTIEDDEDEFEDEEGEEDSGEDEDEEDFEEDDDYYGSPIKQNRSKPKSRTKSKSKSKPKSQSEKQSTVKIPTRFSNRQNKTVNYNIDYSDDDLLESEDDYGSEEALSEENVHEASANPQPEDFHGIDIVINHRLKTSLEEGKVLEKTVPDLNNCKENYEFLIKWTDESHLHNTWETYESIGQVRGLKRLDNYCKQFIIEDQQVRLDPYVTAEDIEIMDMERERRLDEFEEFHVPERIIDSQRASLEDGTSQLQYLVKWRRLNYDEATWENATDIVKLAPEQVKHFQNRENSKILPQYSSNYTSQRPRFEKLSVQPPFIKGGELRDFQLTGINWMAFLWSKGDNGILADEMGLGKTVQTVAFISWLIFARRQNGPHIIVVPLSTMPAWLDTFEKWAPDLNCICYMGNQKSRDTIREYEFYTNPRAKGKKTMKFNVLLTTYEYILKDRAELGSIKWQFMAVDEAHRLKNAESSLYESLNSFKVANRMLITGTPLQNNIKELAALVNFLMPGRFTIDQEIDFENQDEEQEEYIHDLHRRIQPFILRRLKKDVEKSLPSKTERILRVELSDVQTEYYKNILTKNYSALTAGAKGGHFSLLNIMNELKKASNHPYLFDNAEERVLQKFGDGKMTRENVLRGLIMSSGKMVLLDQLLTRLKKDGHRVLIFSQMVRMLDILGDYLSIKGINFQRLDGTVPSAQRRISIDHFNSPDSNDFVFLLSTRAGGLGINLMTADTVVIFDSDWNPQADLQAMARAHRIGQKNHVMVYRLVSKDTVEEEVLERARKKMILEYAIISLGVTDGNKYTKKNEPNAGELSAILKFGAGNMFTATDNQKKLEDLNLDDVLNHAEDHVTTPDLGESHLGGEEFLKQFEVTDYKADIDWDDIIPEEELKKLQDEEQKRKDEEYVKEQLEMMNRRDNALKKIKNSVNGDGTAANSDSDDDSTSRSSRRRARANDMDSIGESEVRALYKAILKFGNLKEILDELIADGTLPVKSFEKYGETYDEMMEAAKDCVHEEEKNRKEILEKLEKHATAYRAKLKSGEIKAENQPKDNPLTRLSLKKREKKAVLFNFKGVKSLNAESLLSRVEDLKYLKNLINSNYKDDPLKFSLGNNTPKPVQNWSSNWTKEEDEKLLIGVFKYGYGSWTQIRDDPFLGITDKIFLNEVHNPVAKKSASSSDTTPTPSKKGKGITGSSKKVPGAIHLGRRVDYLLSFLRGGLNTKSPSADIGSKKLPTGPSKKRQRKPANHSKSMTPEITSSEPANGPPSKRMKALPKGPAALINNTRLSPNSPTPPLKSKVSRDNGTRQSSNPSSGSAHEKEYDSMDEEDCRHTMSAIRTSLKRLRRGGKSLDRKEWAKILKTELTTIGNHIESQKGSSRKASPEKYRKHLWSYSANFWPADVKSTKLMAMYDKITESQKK
Sialic acid-binding Ig-like lectin 9 (Homo sapiens), sequence (Q9Y336 whole entry): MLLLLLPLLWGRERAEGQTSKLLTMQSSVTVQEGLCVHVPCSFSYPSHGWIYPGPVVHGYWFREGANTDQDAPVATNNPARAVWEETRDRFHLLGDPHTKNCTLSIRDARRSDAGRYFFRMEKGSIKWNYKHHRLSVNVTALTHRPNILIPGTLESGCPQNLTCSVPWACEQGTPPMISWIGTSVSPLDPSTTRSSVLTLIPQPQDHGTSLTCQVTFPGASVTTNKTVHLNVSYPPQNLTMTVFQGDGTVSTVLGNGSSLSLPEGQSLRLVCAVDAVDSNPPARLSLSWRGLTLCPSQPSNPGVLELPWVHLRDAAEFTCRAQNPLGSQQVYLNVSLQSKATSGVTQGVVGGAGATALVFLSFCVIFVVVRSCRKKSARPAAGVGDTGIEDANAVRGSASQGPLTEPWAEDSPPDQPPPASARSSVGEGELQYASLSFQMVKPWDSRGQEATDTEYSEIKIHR

Take `CCS(=O)(=O)N1CCc2ccc(NC(=O)Nc3cccc(SC)c3)cc21`: the Percent Effect in [1] is -1.43%; in assay [2] it was -20.8%; in [3] it was 1.15%; in assay [4] it was 1.13%; in the assay with Trypanosoma cruzi, 0.69%; in assay [5], -3.23%. The Percent Effect in [6] is 17.6%; in the assay listed under Homo sapiens it was 77.5%; in assay [7], -48.7%; in [8], -73.1%; in assay [9] it was -5.8%.
Turning to `CCn1c(CN(C)C)nnc1C1CCN(c2ccnc(C)c2)CC1`, the Percent Effect in [1] is -0.496%; in [2], 6.94%; in [3], -2.58%; in [4], -2.36%; in the assay on Trypanosoma cruzi it was -1.85%; in [5], 2.65%. The Percent Effect is 21.1% in assay [6]; -1.07% in the assay filed under Homo sapiens; 5.26% in assay [7]; 5.13% in assay [8]; -1.27% in assay [9].
With `CC(C)OCCOCc1cccc(NC(=O)NCCn2ccnc2)c1`, the Percent Effect in [1] is -0.877%; in assay [2], 10.4%; in [3], -2.37%; in assay [4], 9.62%; in the assay with Trypanosoma cruzi, 5.61%; in assay [5], -1.38%. The Percent Effect in assay [6] was 8.65%; in the assay filed under Homo sapiens, -0.82%; in assay [7], -1.07%; in assay [8] it was 3.7%; in assay [9] it was -7.91%.
On to `CCc1nc(C2CCCN2CC(=O)Nc2c(C)n[nH]c2C)no1` (stereo unspecified), for which the Percent Effect in assay [1] was 1.31%; in [2] it was -2.6%; in [3] it was -3.26%; in assay [4] it was 6.7%; in the assay with Trypanosoma cruzi, -5.62%; in assay [5] it was 5.34%. For the same compound, the Percent Effect in [6] was 3.38%; in the assay listed under Homo sapiens, 16.5%; in assay [7], 1.94%; in assay [8], 7.32%; in assay [9], -0.363%.
As for `CCN(CC)S(=O)(=O)N1CCCC(c2cccc(C(=O)O)c2)C1` (stereo unspecified), the Percent Effect in [1] is -3.72%; in assay [2], 16.2%; in assay [3], -6.67%; in assay [4], 19.8%; in the assay on Trypanosoma cruzi, 6.56%; in [5], 0.952%. Besides, the Percent Effect was 10.9% in [6]; 5.56% in the assay filed under Homo sapiens; 6.88% in assay [7]; 17.1% in assay [8]; -5.44% in [9].
As for `Cc1ncccc1O[C@H]1CCN(C(=O)c2cccs2)CC[C@@H]1O`, the Percent Effect in assay [1] was -1.97%; in assay [2], -9.46%; in assay [3] it was 7.91%; in assay [4], 0.722%; in the assay with Trypanosoma cruzi, -2.17%; in assay [5] it was -2.09%. Further, the Percent Effect in assay [6] was 2.03%; in the assay listed under Homo sapiens it was 4.21%; in assay [7], 1.07%; in [8], -1.3%; in assay [9] it was -0.631%.
Regarding `CCCc1cc(C(=O)N2CCCC(n3ccnc3C)C2)[nH]n1` (stereo unspecified), the Percent Effect in assay [1] is -3.55%; in assay [2], 5.06%; in [3], -3.54%; in assay [4], 9.52%; with Trypanosoma cruzi it was 3.87%; in assay [5] it was 3.04%. The Percent Effect in assay [6] was -7.94%; in the assay listed under Homo sapiens it was 15.5%; in assay [7] it was 3.45%; in [8], 11.4%; in assay [9], -1.51%.
As for `Cc1ccccc1CSc1nc(N)cc(N2CCOC(C(N)=O)C2)n1` (stereo unspecified), the Percent Effect in [1] is -5.78%; in assay [2], 2.7%; in [3], -2.45%; in [4], -7.55%; with Trypanosoma cruzi it was -4.4%; in assay [5] it was 0.248%. Further, the Percent Effect was 10% in [6]; 22.4% in the assay filed under Homo sapiens; 6.45% in assay [7]; 11.1% in [8]; -1.13% in [9].
Take `CC(C(=O)N1CCCN(c2ncccc2C#N)CC1)n1cccn1` (stereo unspecified): the Percent Effect in assay [1] was -3.42%; in assay [2], 10.5%; in assay [3], 0.522%; in [4], -3.82%; in the assay with Trypanosoma cruzi, -6.63%; in [5], 4.68%. Moreover, the Percent Effect was 4.32% in [6]; 3.06% in the assay listed under Homo sapiens; 5.42% in [7]; 11.1% in [8]; -6.77% in [9].
`COc1cc(CNCc2ccc(C(C)O)cc2)cc2c1OCO2` (stereo unspecified): the Percent Effect in [1] is -4.95%; in assay [2], 18.9%; in [3], 2.1%; in assay [4], 10.4%; in the assay on Trypanosoma cruzi, 8.45%; in assay [5] it was 0.185%. For the same compound, the Percent Effect in [6] was 20.8%; in the assay filed under Homo sapiens it was 15.6%; in assay [7], 9.9%; in assay [8], 28.1%; in assay [9] it was -9.5%.
`CC(=O)c1cccc(OCC(=O)NS(=O)(=O)c2ccc(C)s2)c1`: the Percent Effect is -6.93% in assay [1]; 12.7% in assay [2]; -2.86% in assay [3]; 9.9% in assay [4]; 4.63% in the assay with Trypanosoma cruzi; -4.56% in [5]. For the same compound, the Percent Effect in assay [6] was 3.85%; in the assay listed under Homo sapiens it was -8.7%; in assay [7], 3.45%; in assay [8] it was 13.9%; in [9], -6.95%.
